Measured values: PubChem BioAssay AID1259417 (TB Discovery Research, Infectious Disease Research Institute, 2018)
Among all 1,100 compounds or so, about 760 (69%) were called active. The rule behind the calls is not given here. The set was probably picked from earlier hits. The list shows a part of the results.

Test: M. tuberculosis growth inhibition, HTS (AID 1259417);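 note: bacteria grown with compound for 5 days at 37 °C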
Conditions: stronger effect = higher value, concentration not given here
[1] = M. tuberculosis DsRed fluorescence growth inhibition
[2] = M. tuberculosis growth inhibition

| SMILES | inhibition [1] | inhibition [2] |
| --- | --- | --- |
| CC(C)(C)NCCCCOc1ccc(Cl)cc1C(C)(C)C | 59% (active) | 43.9% |
| Cc1cc(Cl)cc2sc(N(CCCn3ccnc3)C(=O)c3ccco3)nc12 | 97.5% (active) | 98.4% |
| Cc1cc(N2CCCCC2)nc2ccc(NC(=O)c3ccc(Br)o3)cc12 | 0.712% (inactive) | -27.2% |
| CCC(C)(C)c1ccc(OCCCn2ccnc2)cc1 | 100% (active) | 99.6% |
| Cc1nc(SCc2csc(C)n2)c2c3c(sc2n1)CCCC3 | 13.5% (inactive) | -7.63% |
| CCOC(=O)C(C)Sc1ncnc2c1cnn2-c1ccc(F)cc1 (stereo not given) | 26.4% (active) | 87.2% |
| CC(NS(=O)(=O)c1cccc(Cl)c1)C(=O)Nc1ccc(Br)cc1F (stereo not given) | 11.5% (inactive) | 13.5% |
| CCOC(=O)CSCC(=O)Nc1c(C(=O)C2CC2)oc2ccccc12 | 27.6% (active) | 48.3% |
| COc1cccc(N2CCN(Cc3nc(N)nc(Nc4ccc(C)c(C)c4)n3)CC2)c1 | 29.6% (active) | 48.8% |
| COC(=O)c1c(-c2ccc(Cl)cc2)csc1NC(=O)c1c(F)c(F)c(F)c(F)c1F | 91.1% (active) | 87.2% |
| N#CC(=CNc1ccccc1)c1nc2ccccc2[nH]1 | 34.4% (active) | 48.7% |
| Cc1cn2c3c(=O)[nH]c(=O)n(C)c3nc2n1CCCNc1ccccc1 | 34.8% (active) | 31.6% |
| CCOc1ccc(Nc2nc(NCc3ccco3)c3ccccc3n2)cc1 | 65.7% (active) | 78.4% |
| Cc1cc(C)n(C(=O)c2ccc([N+](=O)[O-])cc2[N+](=O)[O-])n1 | 0.918% (inactive) | -7.93% |
| CCCn1c(CNc2ccccc2O)nc2ccccc21 | 99.4% (active) | 100% |
| Cc1cccc(OCCCn2cnc3cc(C)c(C)cc32)c1 | 88% (active) | 97.5% |
| O=C(Nc1nnc(-c2ccc(Cl)cc2)o1)c1ccc(Br)cc1 | 94.3% (active) | 95.3% |
| CCOC(=O)c1c(NC(=O)COc2ccc(C(C)C)cc2)sc2c1CCC2 | 44.6% (active) | 99.6% |
| Cc1ccc(C(C)C)cc1OCCCCn1ccnc1 | 100% (active) | 99.6% |
| O=C(Nc1nnc(-c2ccc3c(c2)CCCC3)o1)c1ccc(Cl)s1 | 95.5% (active) | 90.6% |
| NC(=O)c1c(NC(=O)c2cccc(F)c2)sc2c1CCC2 | -2.04% (inactive) | -14.1% |
| O=C(NCCc1ccc(Cl)cc1)C1CCC(CNc2c(N3CCCCC3)c(=O)c2=O)CC1 (stereo not given) | 96.1% (active) | 90% |
| O=C(NCc1ccco1)c1cnn2c1NC(c1ccc(Br)cc1)CC2C(F)(F)F (stereo not given) | 38.9% (active) | 15.1% |

| SMILES | inhibition [1] | inhibition [2] |
| --- | --- | --- |
| COC(=O)COc1ccc(-c2ccc(C)cc2)cc1 | 35.7% (active) | 70.9% |
| CCOC(=O)COc1ccc2c(=O)c(-c3ccccc3OC)coc2c1 | 10.9% (inactive) | 27% |
| O=C(C=Cc1ccccc1)Nc1nnc(-c2ccc3c(c2)CCCC3)o1 | 8.27% (inactive) | 19.3% |
| COc1ccc(C)c2sc(N(CCCn3ccnc3)C(=O)c3cccs3)nc12 | 51.2% (active) | 44.6% |
| COc1ccc(CNC(=O)c2c(N)nc3sc4c(c3c2C(F)(F)F)CCC4)cc1 | 4.42% (inactive) | -3.32% |
| CC(=O)OCC#CCSc1nnc(-c2ccc(Br)cc2)o1 | 49.2% (active) | 48% |
| CO[C@H]1C=CO[C@@]2(C)Oc3c(C)c(O)c4c(O)c(c5c(c4c3C2=O)=NC2(CCN(CC(C)C)CC2)N=5)NC(=O)C(C)=CC=C[C@H](C)[C@H](O)[C@@H](C)[C@@H](O)[C@@H](C)[C@H](OC(C)=O)[C@@H]1C | 100% (active) | 101% |
| O=C(CSc1nc2ccccc2c(=O)[nH]1)NCc1ccccc1 | 101% (active) | 100% |
| O=C(Nc1ccn(Cc2ccc(Cl)cc2)n1)c1ccc2c(c1)OCO2 | 100% (active) | 99.3% |
| Cc1ccc(-c2csc(Nc3ccc(S(N)(=O)=O)cc3)n2)cc1 | 33.4% (active) | 44.5% |
| Cc1ccc(NCc2nnc(SCC(=O)OC3CCCCC3)o2)c(C)c1 | 91.7% (active) | 95% |
| CCC1CCCCN1C(=O)COC(=O)c1cc2ccccc2cc1O (stereo not given) | 37.8% (active) | 89% |
| CCC(=O)Nc1nnc(-c2ccc(C)cc2C)o1 | 0.727% (inactive) | 13.4% |
| Clc1ccc(Nc2nc(-c3ccccn3)cs2)nc1 | 101% (active) | 101% |
| COc1c(N2CCNC(C)C2)c(F)cc2c(=O)c(C(=O)O)cn(C3CC3)c12 (stereo not given) | 99.5% (active) | 101% |
| O=C1Nc2ccccc2/C1=N/N=C/C1=C(N2CCOCC2)C(=C\c2ccccc2)/CC1 | -1.05% (inactive) | -11.8% |
| Cc1ccc(NC(=O)N2CCC(c3nc4c(nnn4Cc4cccc(Cl)c4)c(=O)[nH]3)CC2)cc1 | 97.3% (active) | 99.6% |
| Cc1ccc(C)c(-c2nnc(NC(=O)C(C)C)o2)c1 | 67% (active) | 78.6% |
| Cc1ccc(-c2c[n+](CC(=O)Nc3nc(-c4ccc(F)cc4)cs3)c3n2CCC3)cc1 | 15.8% (inactive) | 14.8% |
| Cc1cc(C(C)(C)C)ccc1OCCCCn1ccnc1 | 99.4% (active) | 99.7% |
| Cc1cccc(-n2c(N)cc(=O)nc2SCC(=O)Nc2nc(-c3ccccc3)cs2)c1 | -2.92% (inactive) | -16.5% |
| Cc1cc(C2N=C(N)Nc3nc4ccccc4n32)c(C)n1-c1ccccc1Cl (stereo not given) | -7.08% (inactive) | -25.2% |
| Cc1coc2c1C(=O)C(=O)c1c-2ccc2c1CCCC2(C)C | 96.6% (active) | 98.4% |

| SMILES | inhibition [1] | inhibition [2] |
| --- | --- | --- |
| O=C(Nc1nnc(-c2ccc(Cl)s2)o1)C1CCCCC1 | 49.3% (active) | 59.3% |
| CCn1cc(C(=O)O)c(=O)c2cc(F)c(N3CCN(C(=S)Nc4cc(C(F)(F)F)ccc4Cl)CC3)cc21 | 47.9% (active) | 61.9% |
| CCSc1ccc(CC(=O)Nc2nnc(-c3ccc4c(c3)OCCO4)o2)cc1 | 2.15% (inactive) | 7.09% |
| N#Cc1ccc(NC(=O)CSc2ccc(Br)cc2)cc1 | 8.52% (active) | 46.8% |
| COC(=O)CSc1ccnc2cc(Cl)ccc12 | 27% (active) | 74.4% |
| O=C(Nc1nnc(-c2ccccc2)o1)c1ccco1 | 20.9% (active) | 32.7% |
| O=C1N(Cc2ccccc2Cl)c2ccc(Br)cc2C1(O)c1c[nH]c2ccccc12 (stereo not given) | 10.6% (inactive) | -0.98% |
| COc1ccc(NC(=O)c2c(NC(=O)c3ccc([N+](=O)[O-])o3)sc3c2CCC3)cc1 | 96.5% (active) | 96.2% |
| CCn1c(NCc2c(O)ccc3ccccc23)nc2ccccc21 | 77.8% (active) | 89% |
| O=C1N(c2ccc3c(c2)OCCO3)C(c2ccccc2)C1(F)F (stereo not given) | 36.5% (active) | 75.8% |
| Cc1ccc(C)c(-c2nnc(NC(=O)C(C)(C)C)o2)c1 | 84.1% (active) | 83.8% |
| O=C(Nc1nnc(-c2ccc(Cl)cc2)o1)c1ccccc1Br | 12.4% (active) | 44.2% |
| CCOC(=O)c1c(NC(=O)c2c(F)c(F)c(F)c(F)c2F)sc(C(N)=O)c1C | 98.6% (active) | 99.4% |
| CC1CCCN(CCC(=O)c2ccc(Br)cc2)C1 (stereo not given) | 72.2% (active) | 84.5% |
| COC(=O)C(C)Oc1ccc2c(=O)c(-c3ccc(Br)cc3)c(C)oc2c1 (stereo not given) | 32.6% (active) | 92.3% |
| O=C(CSc1ccc(Cl)cc1)Nc1ccc(Cl)c(C(F)(F)F)c1 | 0.0104% (inactive) | -15.8% |
| COC(=O)CSc1nnc(NC(=O)c2ccc(C(C)(C)C)cc2)s1 | 99.1% (active) | 98.3% |
| Cn1c(Sc2cnn(-c3ccccc3)c(=O)c2Br)nnc1-c1ccccc1 | 49.6% (active) | 70.7% |
| COC(=O)c1ccc2nc(C)cc(Nc3ccc(OCc4ccccc4)cc3)c2c1 | 92.1% (active) | 99.7% |
| Cc1cc(C)nc(N=C(N)Nc2cc(Cl)ccc2Oc2ccccc2)n1 | 97.1% (active) | 99.6% |
| Cc1cc2c(cc1C)N(Cc1ccc(C(C)(C)C)cc1)C1=NCCCN12 | 95% (active) | 99.7% |
| O=C(Nc1nnc(-c2ccccc2Cl)o1)c1cccc(Oc2ccccc2)c1 | 94% (active) | 93.2% |
| COC(=O)COc1ccc(NC(=O)COc2ccc(C(C)(C)C)cc2)cc1 | 98.8% (active) | 99.4% |

| SMILES | inhibition [1] | inhibition [2] |
| --- | --- | --- |
| COC(=O)COc1ccc(NC(=O)c2ccc3c(c2)C(=O)N(C(C)(C)C)C3=O)cc1 | 69.9% (active) | 88.2% |
| CC(C)(C)C(=O)NC(=S)NNC(=O)C(c1ccccc1)c1ccccc1 | 44.9% (active) | 30.8% |
| COC(=O)C(Oc1ccc2c(c1)oc(=O)c1cc(OC)ccc12)c1ccccc1 (stereo not given) | 27.2% (active) | 79.5% |
| CC1CCN(c2ccc(NC(=O)c3ccc([N+](=O)[O-])o3)cc2)CC1 | 98.8% (active) | 98.7% |
| CCCCNC(=O)Nc1nnc(-c2ccc(Cl)cc2)o1 | 14.7% (inactive) | 4.64% |
| C=CCOC(=O)COc1ccc2c(C)c(-c3ccccc3)c(=O)oc2c1 | 71.8% (active) | 92.5% |
| CC1=NN(c2nc(-c3ccc(Cl)cc3)cs2)C(=O)C1C (stereo not given) | 4.11% (inactive) | 7.17% |
| CCn1ccnc1CN(C)Cc1cn(-c2ccc(C)cc2)nc1-c1cccc(C)c1 | 14.8% (inactive) | 8.21% |
| CCOC(=O)CNC(=O)CSc1nc(-c2ccccc2)ns1 | 85.8% (active) | 65.5% |
| COc1ccc(-c2nnc(SCC(=O)OC3CCCCC3)o2)cc1OC | 50.5% (active) | 80.2% |
| CCC(=Cc1sc2ccc(OC)cc2[n+]1CCO)C=C1Sc2ccc(OC)cc2N1CCO | 9.54% (inactive) | 21% |
| COC(=O)C(C)Oc1ccc2cc(-c3ccc(OC)cc3)c(=O)oc2c1 (stereo not given) | 66.3% (active) | 96.3% |
| COc1nc(SC)nc2sc3c(c12)CCC3 | 98.3% (active) | 99.3% |
| CN(C)CC1CC(C(C)(C)C)CCC1=O (stereo not given) | 63.9% (active) | 85.1% |
| CC(C)(C)C(=O)Nc1nnc(-c2cc(Cl)ccc2Cl)o1 | 80.9% (active) | 86.9% |
| O=C(c1ccco1)N(CCCn1ccnc1)c1nc2c(F)cccc2s1 | 91.1% (active) | 97.4% |
| Cc1ccccc1C(=O)Nc1sc2c(c1C(=O)N1CCN(Cc3ccccc3)CC1)CCCCC2 | -0.558% (inactive) | -12.1% |
| Cc1cc(Nc2ccc(Cl)cc2)nc(NCc2ccccc2)n1 | 87.7% (active) | 79.9% |
| Cc1ccc(S(=O)(=O)Nc2ccc(NC(=O)Nc3cccc(C(F)(F)F)c3)cc2)cc1 | 1.5% (inactive) | -12.5% |
| Clc1ccc(SCCCn2ccnc2)cc1 | 100% (active) | 99.6% |
| Clc1ccc(-c2nnc(SCc3ccon3)o2)c(Cl)c1 | 82.2% (active) | 64.9% |
